The source of these data is the supplement of paper PMC12819154, “High-throughput peptide-centric local stability assay extends protein–ligand identification to membrane proteins, tissues and bacteria” (Nature Structural & Molecular Biology, 2025).

Sequence of UniProt Q00535 (Q00535 whole entry, looked up): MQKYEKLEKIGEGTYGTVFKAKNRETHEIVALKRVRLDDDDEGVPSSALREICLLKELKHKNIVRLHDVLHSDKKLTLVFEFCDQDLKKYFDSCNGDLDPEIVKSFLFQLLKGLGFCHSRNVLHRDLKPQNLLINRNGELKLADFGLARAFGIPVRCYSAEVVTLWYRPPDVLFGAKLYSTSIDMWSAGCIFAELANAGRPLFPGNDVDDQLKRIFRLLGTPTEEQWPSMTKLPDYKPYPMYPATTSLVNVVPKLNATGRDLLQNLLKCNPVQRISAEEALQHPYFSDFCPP
Sequence of UniProt P27448 (P27448 whole entry, looked up): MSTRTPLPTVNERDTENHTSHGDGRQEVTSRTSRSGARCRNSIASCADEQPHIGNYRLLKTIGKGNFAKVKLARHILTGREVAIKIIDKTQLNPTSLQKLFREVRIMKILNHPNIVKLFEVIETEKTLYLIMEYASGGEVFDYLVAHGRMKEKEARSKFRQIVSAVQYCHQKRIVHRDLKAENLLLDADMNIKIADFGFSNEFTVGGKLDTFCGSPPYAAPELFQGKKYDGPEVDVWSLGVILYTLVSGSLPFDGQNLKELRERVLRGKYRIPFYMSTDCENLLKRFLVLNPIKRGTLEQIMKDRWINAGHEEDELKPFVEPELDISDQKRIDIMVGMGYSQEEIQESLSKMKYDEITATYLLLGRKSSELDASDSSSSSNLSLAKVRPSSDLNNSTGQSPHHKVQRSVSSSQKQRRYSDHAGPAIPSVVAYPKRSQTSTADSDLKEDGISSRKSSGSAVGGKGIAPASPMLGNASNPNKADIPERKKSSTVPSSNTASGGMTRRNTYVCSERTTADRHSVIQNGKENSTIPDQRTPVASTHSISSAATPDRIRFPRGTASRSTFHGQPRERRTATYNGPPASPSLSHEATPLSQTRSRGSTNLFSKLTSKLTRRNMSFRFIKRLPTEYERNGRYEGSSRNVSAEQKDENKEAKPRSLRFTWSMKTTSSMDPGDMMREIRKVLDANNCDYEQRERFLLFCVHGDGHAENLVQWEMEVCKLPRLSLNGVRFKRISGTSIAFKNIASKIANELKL
Sequence of UniProt Q08J23 (Q08J23 whole entry): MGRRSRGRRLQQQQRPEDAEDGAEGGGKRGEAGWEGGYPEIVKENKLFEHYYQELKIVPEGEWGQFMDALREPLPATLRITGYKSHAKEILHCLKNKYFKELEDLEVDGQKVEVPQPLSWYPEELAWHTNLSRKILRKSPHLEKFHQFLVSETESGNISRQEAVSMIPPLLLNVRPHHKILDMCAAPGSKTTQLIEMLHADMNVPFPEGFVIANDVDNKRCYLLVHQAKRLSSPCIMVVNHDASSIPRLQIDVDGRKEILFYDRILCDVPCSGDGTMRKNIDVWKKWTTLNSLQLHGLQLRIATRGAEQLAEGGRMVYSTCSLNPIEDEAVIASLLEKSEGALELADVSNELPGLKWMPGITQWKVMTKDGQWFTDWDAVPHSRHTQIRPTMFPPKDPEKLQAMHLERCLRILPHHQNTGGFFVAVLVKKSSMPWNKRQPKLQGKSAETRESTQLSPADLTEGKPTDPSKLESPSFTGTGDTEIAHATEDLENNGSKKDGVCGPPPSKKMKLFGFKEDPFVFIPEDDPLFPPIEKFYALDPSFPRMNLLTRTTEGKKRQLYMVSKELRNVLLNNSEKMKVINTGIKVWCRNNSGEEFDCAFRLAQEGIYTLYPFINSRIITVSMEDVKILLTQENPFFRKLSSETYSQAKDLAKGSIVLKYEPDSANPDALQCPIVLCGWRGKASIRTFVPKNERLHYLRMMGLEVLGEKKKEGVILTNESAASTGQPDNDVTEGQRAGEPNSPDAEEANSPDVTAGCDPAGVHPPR
Sequence of UniProt P48739 (P48739 whole entry): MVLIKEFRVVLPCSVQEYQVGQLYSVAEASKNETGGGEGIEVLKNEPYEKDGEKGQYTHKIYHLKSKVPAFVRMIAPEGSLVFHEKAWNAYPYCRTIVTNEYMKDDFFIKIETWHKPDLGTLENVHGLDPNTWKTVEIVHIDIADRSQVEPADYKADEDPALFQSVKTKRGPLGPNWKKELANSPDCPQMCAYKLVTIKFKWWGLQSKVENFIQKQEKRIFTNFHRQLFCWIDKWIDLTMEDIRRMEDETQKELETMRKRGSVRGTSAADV
Sequence of UniProt Q13188 (Q13188 whole entry): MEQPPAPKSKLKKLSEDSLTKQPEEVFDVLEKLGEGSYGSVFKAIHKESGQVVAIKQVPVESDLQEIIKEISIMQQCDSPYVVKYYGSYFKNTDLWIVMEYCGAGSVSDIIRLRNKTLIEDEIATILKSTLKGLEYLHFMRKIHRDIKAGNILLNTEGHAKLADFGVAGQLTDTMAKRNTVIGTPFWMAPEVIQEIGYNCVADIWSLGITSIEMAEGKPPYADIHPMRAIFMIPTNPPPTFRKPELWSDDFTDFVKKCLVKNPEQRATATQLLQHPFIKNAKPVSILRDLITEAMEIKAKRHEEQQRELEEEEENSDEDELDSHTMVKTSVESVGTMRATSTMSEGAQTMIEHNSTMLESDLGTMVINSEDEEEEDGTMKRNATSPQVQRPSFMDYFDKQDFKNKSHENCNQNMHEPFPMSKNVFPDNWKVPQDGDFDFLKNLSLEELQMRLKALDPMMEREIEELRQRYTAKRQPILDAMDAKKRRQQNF
Sequence of UniProt Q15208 (Q15208 whole entry, looked up): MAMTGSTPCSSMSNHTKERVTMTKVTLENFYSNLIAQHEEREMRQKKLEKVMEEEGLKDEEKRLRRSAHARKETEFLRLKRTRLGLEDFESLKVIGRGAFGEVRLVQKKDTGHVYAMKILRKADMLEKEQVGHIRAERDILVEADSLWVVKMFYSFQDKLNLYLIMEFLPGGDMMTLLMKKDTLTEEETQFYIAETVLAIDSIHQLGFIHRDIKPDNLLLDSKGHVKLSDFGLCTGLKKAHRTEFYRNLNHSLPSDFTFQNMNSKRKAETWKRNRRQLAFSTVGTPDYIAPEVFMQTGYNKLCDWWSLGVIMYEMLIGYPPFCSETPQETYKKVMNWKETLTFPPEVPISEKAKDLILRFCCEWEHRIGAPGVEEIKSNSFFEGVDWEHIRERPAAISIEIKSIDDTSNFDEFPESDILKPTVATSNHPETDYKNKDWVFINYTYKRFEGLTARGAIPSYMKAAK
Sequence of UniProt O75676 (O75676 whole entry, looked up): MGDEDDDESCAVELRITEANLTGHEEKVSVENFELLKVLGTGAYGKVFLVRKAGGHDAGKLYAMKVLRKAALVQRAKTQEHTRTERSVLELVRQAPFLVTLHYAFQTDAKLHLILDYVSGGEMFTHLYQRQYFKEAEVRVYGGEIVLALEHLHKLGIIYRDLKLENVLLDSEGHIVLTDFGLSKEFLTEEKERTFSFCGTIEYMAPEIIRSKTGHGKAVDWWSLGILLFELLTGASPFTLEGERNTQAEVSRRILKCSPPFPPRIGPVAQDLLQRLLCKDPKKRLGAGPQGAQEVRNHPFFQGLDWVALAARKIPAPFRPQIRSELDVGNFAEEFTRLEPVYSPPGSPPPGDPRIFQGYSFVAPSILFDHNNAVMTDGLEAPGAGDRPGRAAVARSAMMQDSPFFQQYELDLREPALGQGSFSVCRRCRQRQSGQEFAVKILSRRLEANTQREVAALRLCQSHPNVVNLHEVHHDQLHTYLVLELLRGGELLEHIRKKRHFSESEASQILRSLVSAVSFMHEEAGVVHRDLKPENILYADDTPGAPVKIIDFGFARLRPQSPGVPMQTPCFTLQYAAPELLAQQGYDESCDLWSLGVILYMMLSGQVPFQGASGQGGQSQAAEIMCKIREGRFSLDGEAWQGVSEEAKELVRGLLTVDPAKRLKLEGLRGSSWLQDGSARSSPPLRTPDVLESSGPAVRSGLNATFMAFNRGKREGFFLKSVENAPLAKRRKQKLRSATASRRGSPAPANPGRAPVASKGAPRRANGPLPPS
Sequence of UniProt O14920 (O14920 whole entry): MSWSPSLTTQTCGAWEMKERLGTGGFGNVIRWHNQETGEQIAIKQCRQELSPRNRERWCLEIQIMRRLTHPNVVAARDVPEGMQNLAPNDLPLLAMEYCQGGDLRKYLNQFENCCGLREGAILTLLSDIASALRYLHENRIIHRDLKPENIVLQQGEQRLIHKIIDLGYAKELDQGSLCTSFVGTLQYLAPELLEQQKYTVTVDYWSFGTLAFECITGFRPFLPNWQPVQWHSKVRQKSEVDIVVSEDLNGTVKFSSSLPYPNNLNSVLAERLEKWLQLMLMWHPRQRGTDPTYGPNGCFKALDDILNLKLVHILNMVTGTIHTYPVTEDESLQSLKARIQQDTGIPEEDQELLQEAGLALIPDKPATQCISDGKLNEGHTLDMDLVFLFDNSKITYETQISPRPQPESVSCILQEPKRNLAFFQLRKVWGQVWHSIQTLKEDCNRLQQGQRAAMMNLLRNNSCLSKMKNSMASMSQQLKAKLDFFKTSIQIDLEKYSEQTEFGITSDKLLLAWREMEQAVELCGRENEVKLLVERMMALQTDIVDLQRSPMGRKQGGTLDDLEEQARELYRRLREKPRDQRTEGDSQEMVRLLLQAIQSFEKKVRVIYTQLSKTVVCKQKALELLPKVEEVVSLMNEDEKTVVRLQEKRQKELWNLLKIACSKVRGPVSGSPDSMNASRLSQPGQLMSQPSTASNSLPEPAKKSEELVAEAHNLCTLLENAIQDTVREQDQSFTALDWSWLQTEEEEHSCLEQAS

Compound in this experiment: CN[C@@H]1C[C@H]2O[C@@](C)([C@@H]1OC)n1c3ccccc3c3c4c(c5c6ccccc6n2c5c31)C(=O)NC4 [staurosporine]
Kind of experiment: log2 fold change of tryptic peptide abundance, ligand vs vehicle (limited proteolysis) (log2 ratio); higher = more trypsin-susceptible (destabilized). The note with it: ligand concentration: 20 uM; sample: K562 cleared lysate; digestion: 4 min, 22 C (HT-PELSA RT4min, Orbitrap Astral).
“RPS6KA4 (peptide sequence: VLGTGAYGK, peptide start residue: 54) (UniProt O75676)”: the log2 fold change was -0.533.
In the case of “UniProt O14920 (peptide sequence: AAMMNLLR, peptide start residue: 453)” it was 0.5; in that of “NSUN2 (peptide sequence: LAQEGIYTLYPFINSR, peptide start residue: 603) (UniProt Q08J23)”, -0.339; in that of “UniProt Q13188 (peptide sequence: AIFMIPTNPPPTFR, peptide start residue: 232)”, -3.02.
Take “RPL18A (peptide sequence: ARAHSIQIMKVEEIAASK, peptide start residue: 119) (UniProt Q02543)”: the log2 fold change came out at 0.524.
The result for “UniProt P27448 (peptide sequence: NSIASCADEQPHIGNYR, peptide start residue: 41)” reads -2.82; that for “CDK5 (peptide sequence: DLKPQNLLINR, peptide start residue: 126) (UniProt Q00535)”, -3.41.
In the case of “PITPNB (peptide sequence: GTSAADV, peptide start residue: 265) (UniProt P48739)” it was 0.354; in that of “UniProt Q15208 (peptide sequence: VMEEEGLKDEEKR, peptide start residue: 51)”, 0.382.
